This is an account of results in PubChem BioAssay (Tox21).

Experiment [1] in a line: Nuclear factor erythroid 2-related factor 2/antioxidant responsive element (Nrf2/ARE) small molecule agonists: qHTS cell viability counter screen in human keratinocytes (AID 1919968; active means well fitted curve in the direction sought with a large enough effect in the repeat runs; an effect the other way counts as inactive or inconclusive; further: nearly all actives have a fitted effect of over 55% in size; further: potency means the concentration at half of the fitted maximal effect). In short, it runs like this: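 Parallel cytotoxicity read: KeratinoSens HaCaT cells, compound treatment 23 h, viability by CellTiter-Fluor fluorescence 1 h post-reagent.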
Experiment [2] is described as follows: Nuclear factor erythroid 2-related factor 2/antioxidant responsive element (Nrf2/ARE) small molecule agonists: luciferase reporter gene qHTS assay in human keratinocytes (AID 1919969). Further: nearly all actives have a fitted effect of over 35% in size. Further: potency means the concentration at half of the fitted maximal effect. A general note: Reporter assays use an easily measured gene product as a stand-in for the process of interest.
The target in experiment [3] is Gonadotropin-releasing hormone receptor (Homo sapiens) (UniProt P30968). In words: Human gonadotropin-releasing hormone receptor (GnRHR) small molecule agonists, calcium flux assay in GnRHR-HEK293 cells (AID 1920063). Further: nearly all actives have a fitted effect of over 35% in size. In short, it runs like this:
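Calcium flux, agonist mode, human GnRHR stably integrated in HEK293; dye 1 h at 37 C before compound; Ex/Em=480/540 kinetic read, 3 min; 15 concentrations, triplicate.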
Background: Calcium assays in cells follow changes in intracellular calcium, usually with a dye or a luminescent sensor.

The target in experiment [4] is KiSS-1 receptor (Homo sapiens) (UniProt Q969F8). In words: Human kisspeptin (KISS1R) small molecule agonists, calcium flux assay in KISS1R-HEK293 cells (AID 1920064; active means well fitted curve in the direction sought with a large enough effect in the repeat runs; an effect the other way counts as inactive or inconclusive). In short, it runs like this: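 Triplicate 15-concentration series were applied to dye-loaded human KISS1R HEK293 cells, and agonist-evoked calcium fluorescence was captured for 3 min.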
Experiment [5] is described as follows: G protein-coupled receptor (GPCR) small molecule agonists, calcium flux assay: HEK293 wild type cell line counter screen (AID 1920065). The essentials: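 Non-specific calcium responders were flagged by adding DMSO-dissolved compounds to dye-loaded cells and reading 480/540 nm fluorescence each second for 3 min; ATP served as positive control.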
The nature of experiment [6]: p53 small molecule agonists, cell-based qHTS assay with human liver microsomes (AID 1963577).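 Further: p53 response element beta-lactamase reporter cells with liver microsomes plus NADPH.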 The essentials: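 Steps: plate p53RE-bla cells, incubate 5 h at 37 C; add compound in DMSO; add microsomes (0.5 mg/mL final) and NADPH (0.5 mg/mL final); incubate 16 h at 37 C; add LiveBLAzer, 2 h RT; read fluorescence.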
A general note: qHTS replaces the single test concentration by a dilution series.

The nature of experiment [7]: p53 small molecule agonists, cell-based qHTS assay with rat liver microsomes (AID 1963578). In short, it runs like this:
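Metabolic activation is supplied by rat liver microsomes with NADPH (each 0.5 mg/mL final). p53RE-bla cells incubate with compound 16 h at 37 C; reporter activity is measured by LiveBLAzer fluorescence.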

Experiment [8] can be described thus: p53 small molecule agonists, cell-based qHTS assay with human liver microsomes: qHTS cell viability counter screen (AID 1963579). Further: nearly all actives have a fitted effect of over 45% in size. The essentials: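 After the 460/530 nm beta-lactamase read, CellTiter-Glo was added to the same wells and luminescence measured after 30 min at room temperature, giving viability of p53RE-bla cells treated 16 h with compounds plus microsomes and NADPH.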

A short description of experiment [9]: p53 small molecule agonists, cell-based qHTS assay with rat liver microsomes: qHTS cell viability counter screen (AID 1963580). Further: nearly all actives have a fitted effect of over 45% in size. In short, it runs like this:
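Rat liver microsome (0.5 mg/mL final) and NADPH (0.5 mg/mL final) co-incubation with compounds for 16 h at 37 C on HCT-116 p53RE-bla cells; cytotoxicity taken from intracellular ATP luminescence.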

A short description of experiment [10]: p53 small molecule agonists, cell-based qHTS assay: qHTS cell viability counter screen (AID 1963581). Further: nearly all actives have a fitted effect of over 45% in size. In short, it runs like this: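 Multiplexed with the reporter read, a CellTiter-Glo step (30 min, room temperature) gauges ATP-based viability of HCT-116 p53RE-bla cells after 16 h compound incubation at 37 C.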
The nature of experiment [11]: p53 small molecule agonists, cell-based qHTS assay (AID 1963582; active means well fitted activation curve with a large enough effect in the signal ratio in the repeat runs, not every such curve was filed as active; the % refers to the signal ratio). The essentials: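 Beta-lactamase reporter cells (p53RE-bla) treated with compounds for 16 h at 37 C; FRET substrate, 2 h, room temperature; fluorescence intensity.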
In experiment [12] the target is 5-hydroxytryptamine receptor 2A (Homo sapiens) (UniProt P28223). In words: 5-hydroxytryptamine receptor 2A (HTR2A) small molecule antagonists, cell-based qHTS assay (AID 1963586). Further: nearly all actives have a fitted effect of over 45% in size. In short, it runs like this: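 CHO cells stably expressing human HTR2A were plated for 18 h at 37 C, then loaded with calcium dye for 1 h. Compounds were preincubated 5 min at room temperature before DOI (4 nM solution) was added. Kinetic fluorescence was read for 3 min.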

The target is the same in experiment [13]. In words: 5-hydroxytryptamine receptor 2A (HTR2A) small molecule agonists, cell-based qHTS assay (AID 1963587). Further: nearly all actives have a fitted effect of over 30% in size. Further: potency means the concentration at half of the fitted maximal effect. The essentials: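 Kinetic calcium-flux fluorescence (2 min, 1 sec intervals) after compound addition in agonist mode. HTR2A-CHO cells were cultured 18 h, then dye-loaded 1 h at 37 C.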
Experiment [14] concerns the target Muscarinic acetylcholine receptor M1 (Homo sapiens) (UniProt P11229). In words: Cholinergic receptor muscarinic 1 (CHRM1) small molecule antagonists, cell-based qHTS assay (AID 1963588). Further: nearly all actives have a fitted effect of over 40% in size. Further: potency means the concentration at half of the fitted maximal effect. The essentials: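 Compounds were tested at 15 concentrations in three independent runs. Dye-loaded CHRM1-CHO cells were exposed 5 min at room temperature before stimulation by acetylcholine added at 50nM. Intracellular calcium was read kinetically on FDSS for 3 min.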

Experiment [15] shares this target. The experiment is described as follows: Cholinergic receptor muscarinic 1 (CHRM1) small molecule agonists, cell-based qHTS assay (AID 1963589). Further: nearly all actives have a fitted effect of over 35% in size. The essentials: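 qHTS, 15-point titration, 3 independent runs: compounds pin-transferred onto dye-loaded CHRM1-CHO cells (human M1), calcium fluorescence followed every second to detect agonism.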
Experiment [16] can be described thus: cAMP Responsive Elements (CRE) small molecule agonists, cell-based qHTS assay (AID 1963590). In short, it runs like this:
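Quantitative HTS for CRE agonists: HEK 293T CRE-bla cells, overnight plating, 3 h compound incubation at 37 C/5% CO2, then 2 h room-temperature LiveBLAzer B/G FRET substrate loading.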

The target of experiment [17] is Beta-2 adrenergic receptor (Homo sapiens) (UniProt P07550). The experiment is described as follows: Adrenergic beta2 receptor (ADRB2) small molecule antagonists, cell-based qHTS assay (AID 1963592). Further: series mostly up to about 92 µM; nearly all actives have a fitted effect of over 50% in size. The essentials:
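Assay format: CHO-ADRB2 cells, 18-20hr seeding at 37C/5% CO2, then compound plus 1nM isoproterenol agonist mix for 0.5hr RT. Homogeneous time-resolved fluorescence cAMP detection after 1hr, expressed as 665/615 nm ratio.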

Experiment [18] deals with D(2) dopamine receptor (Homo sapiens) (UniProt P14416). In words: Dopamine D2 receptor (DRD2) small molecule agonists, cell-based qHTS assay (AID 1963594). Further: nearly all actives have a fitted effect of over 35% in size. The essentials: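 cAMP accumulation in DRD2-HEK293 cells measured by HTRF after 1 h detection; compounds added 10 min before NKH477 (200nM […]) forskolin-analogue stimulation, 30 min at room temperature, with Ro20-1724 present at 0.1 mM final.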

For experiment [19] the target is unchanged. In words: Dopamine D2 receptor (DRD2) small molecule antagonists, cell-based qHTS assay (AID 1963595; active means well fitted inhibition curve with a large enough effect in the signal ratio in the repeat runs, with a control signal flat; the % refers to the signal ratio). In short, it runs like this: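 Readout: HTRF cAMP, cAMP-d2 competing with cellular cAMP for anti-cAMP cryptate, read after 1 h. Cells: DRD2-HEK293. Conditions: 0.1 mM Ro20-1724, 12 nM quinpirole, 200 nM NKH477, 30 min RT.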
Experiment [20] can be described thus: cAMP Responsive Elements (CRE) small molecule antagonists, cell-based qHTS assay (AID 1963591; active means well fitted inhibition curve with a large enough effect in the signal ratio in the repeat runs, not every such curve was filed as active; the % refers to the signal ratio). In short, it runs like this: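 Fluorescence intensity from cleaved LiveBLAzer B/G substrate (2 h, room temperature) quantified CRE-bla activity in HEK 293T cells exposed 3 h to compound with 0.25 uM final NKH477.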

Molecules are shown by their SMILES. Results filed as inconclusive are left out. More than one record can exist for a structure, and the calls need not agree. The source made the active and inactive calls. Unless noted, the call rests on the fitted dose curve.

KiSS-1 receptor (Homo sapiens), sequence (Q969F8 whole entry, looked up): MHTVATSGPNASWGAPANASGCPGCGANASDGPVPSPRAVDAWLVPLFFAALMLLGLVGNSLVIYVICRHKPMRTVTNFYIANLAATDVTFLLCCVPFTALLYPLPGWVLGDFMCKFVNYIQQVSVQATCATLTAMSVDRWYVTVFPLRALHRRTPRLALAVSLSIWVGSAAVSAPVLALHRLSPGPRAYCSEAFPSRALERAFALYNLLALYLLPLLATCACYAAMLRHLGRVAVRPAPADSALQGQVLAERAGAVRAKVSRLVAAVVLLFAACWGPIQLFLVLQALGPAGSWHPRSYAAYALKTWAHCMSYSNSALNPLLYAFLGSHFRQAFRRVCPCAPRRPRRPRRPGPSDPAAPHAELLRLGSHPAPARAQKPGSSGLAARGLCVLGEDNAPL
Muscarinic acetylcholine receptor M1 (Homo sapiens), sequence (P11229 whole entry, looked up): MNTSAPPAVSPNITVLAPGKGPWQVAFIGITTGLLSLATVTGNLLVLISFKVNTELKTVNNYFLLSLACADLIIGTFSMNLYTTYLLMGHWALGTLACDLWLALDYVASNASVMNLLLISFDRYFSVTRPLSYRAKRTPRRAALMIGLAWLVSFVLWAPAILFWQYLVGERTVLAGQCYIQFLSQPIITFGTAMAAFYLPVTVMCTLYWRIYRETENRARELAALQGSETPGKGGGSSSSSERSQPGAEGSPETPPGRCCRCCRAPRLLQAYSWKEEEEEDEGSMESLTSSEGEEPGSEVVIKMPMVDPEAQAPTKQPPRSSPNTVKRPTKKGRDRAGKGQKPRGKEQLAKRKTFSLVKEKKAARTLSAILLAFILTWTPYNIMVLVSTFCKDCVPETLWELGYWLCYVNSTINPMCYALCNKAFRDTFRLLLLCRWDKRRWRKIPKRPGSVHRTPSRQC
D(2) dopamine receptor (Homo sapiens), sequence (P14416 whole entry, looked up): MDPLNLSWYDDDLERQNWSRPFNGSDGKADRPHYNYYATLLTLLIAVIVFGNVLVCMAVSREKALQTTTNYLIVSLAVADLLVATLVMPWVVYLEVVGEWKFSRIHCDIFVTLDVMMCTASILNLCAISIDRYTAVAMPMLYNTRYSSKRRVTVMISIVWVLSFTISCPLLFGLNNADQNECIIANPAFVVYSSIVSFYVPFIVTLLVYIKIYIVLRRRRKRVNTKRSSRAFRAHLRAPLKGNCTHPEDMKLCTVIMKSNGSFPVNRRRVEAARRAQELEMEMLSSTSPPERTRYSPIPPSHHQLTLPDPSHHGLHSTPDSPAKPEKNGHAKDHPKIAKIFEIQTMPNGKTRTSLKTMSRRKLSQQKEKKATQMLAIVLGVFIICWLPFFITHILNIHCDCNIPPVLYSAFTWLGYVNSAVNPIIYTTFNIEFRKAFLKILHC
Gonadotropin-releasing hormone receptor (Homo sapiens), sequence (P30968 whole entry, looked up): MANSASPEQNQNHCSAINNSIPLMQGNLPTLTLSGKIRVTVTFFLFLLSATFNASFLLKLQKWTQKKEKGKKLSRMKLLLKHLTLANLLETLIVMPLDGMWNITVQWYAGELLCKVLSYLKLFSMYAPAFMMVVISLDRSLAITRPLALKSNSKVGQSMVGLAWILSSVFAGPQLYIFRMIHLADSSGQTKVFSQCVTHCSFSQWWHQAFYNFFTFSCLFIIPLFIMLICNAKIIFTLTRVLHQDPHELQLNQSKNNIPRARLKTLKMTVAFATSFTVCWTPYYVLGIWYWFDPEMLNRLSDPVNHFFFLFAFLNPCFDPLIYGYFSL
Beta-2 adrenergic receptor (Homo sapiens), sequence (P07550 whole entry, looked up): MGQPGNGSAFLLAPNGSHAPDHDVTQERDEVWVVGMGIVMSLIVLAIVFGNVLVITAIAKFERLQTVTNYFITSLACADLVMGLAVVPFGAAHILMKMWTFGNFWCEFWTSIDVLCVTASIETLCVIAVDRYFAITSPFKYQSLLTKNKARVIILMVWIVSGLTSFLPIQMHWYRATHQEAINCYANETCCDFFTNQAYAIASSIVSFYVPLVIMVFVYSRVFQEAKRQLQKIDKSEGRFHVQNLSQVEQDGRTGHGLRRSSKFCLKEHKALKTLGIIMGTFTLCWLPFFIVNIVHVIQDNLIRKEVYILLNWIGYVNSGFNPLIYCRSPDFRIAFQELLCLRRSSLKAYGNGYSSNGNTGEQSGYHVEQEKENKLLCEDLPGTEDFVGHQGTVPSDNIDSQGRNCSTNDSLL
5-hydroxytryptamine receptor 2A (Homo sapiens), sequence (P28223 whole entry, looked up): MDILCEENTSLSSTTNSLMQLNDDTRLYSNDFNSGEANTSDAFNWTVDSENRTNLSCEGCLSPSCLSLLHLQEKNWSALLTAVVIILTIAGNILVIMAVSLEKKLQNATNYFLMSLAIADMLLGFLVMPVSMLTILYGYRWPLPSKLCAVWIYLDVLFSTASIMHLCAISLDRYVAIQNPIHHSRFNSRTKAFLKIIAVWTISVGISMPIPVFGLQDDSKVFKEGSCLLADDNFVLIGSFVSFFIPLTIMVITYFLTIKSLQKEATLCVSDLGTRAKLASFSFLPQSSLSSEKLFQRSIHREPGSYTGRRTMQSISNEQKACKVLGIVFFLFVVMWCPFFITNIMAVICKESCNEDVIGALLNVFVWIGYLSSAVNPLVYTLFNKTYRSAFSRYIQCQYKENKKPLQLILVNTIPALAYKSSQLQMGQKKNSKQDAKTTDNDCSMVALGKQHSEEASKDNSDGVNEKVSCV

Take `CCCCOP(=O)(CCCC)OCCCC`: the Potency entry in experiment [1], in [2], in experiment [3], in [4], in experiment [5] and in experiment [6] was “inactive” throughout. Moreover, the Potency result in experiment [7], in experiment [8], in experiment [9], in [10], in experiment [11] and in experiment [12] was “inactive” throughout. Besides, the Potency result in [14], in experiment [15], in [16], in experiment [17], in experiment [18] and in experiment [19] was “inactive” throughout. The Potency in experiment [13] is 19.5 µM (active).
As to `Nc1ccccc1C(=O)OCCc1ccccc1`, the Potency entry in experiment [1], in [3], in experiment [4], in experiment [5], in [6] and in [7] was “inactive” each time. The Potency entry in [8], in experiment [9], in [10], in [11], in experiment [12] and in experiment [13] was “inactive” throughout. The Potency entry in experiment [14], in experiment [15], in [17] and in experiment [19] was “inactive” each time. The Potency in experiment [2] is 488 nM (active) and inactive.
With `COC[C@@H](NC(C)=O)C(=O)NCc1ccccc1`, the Potency result in [1], in [2], in experiment [3], in [4], in experiment [5] and in experiment [6] was “inactive” each time. For the same molecule, the Potency result in experiment [7], in experiment [8], in [9], in experiment [10], in experiment [11] and in experiment [12] was “inactive” each time. Further, the Potency entry in [13], in [14], in experiment [15], in experiment [16], in experiment [20] and in [18] was “inactive” each time.
As for `CC(C)NC(=O)N1CC(=O)N(c2cc(Cl)cc(Cl)c2)C1=O`, the Potency result in experiment [1], in experiment [2], in experiment [3], in experiment [4], in experiment [5] and in [6] was “inactive” throughout. Further, the Potency result in [7], in [8], in [9], in experiment [10], in [11] and in experiment [12] was “inactive” in each case. Also, the Potency result in experiment [13], in [14], in experiment [15], in experiment [20], in experiment [17] and in experiment [18] was “inactive” throughout. Besides, the Potency result in [19] is “inactive”.
Take `CCC/C=N/O`: the Potency result in experiment [1], in experiment [2], in experiment [3], in [4], in experiment [5] and in [6] was “inactive” each time. In addition, the Potency entry in experiment [7], in [8], in experiment [9], in experiment [10], in experiment [11] and in experiment [12] was “inactive” each time. For the same molecule, the Potency result in experiment [13], in experiment [14], in [15], in [20], in experiment [17] and in experiment [18] was “inactive” in each case. Moreover, the Potency entry in experiment [19] was “inactive”.
Take `CNC`: the Potency result in [1], in [2], in experiment [3], in [4], in experiment [5] and in [6] was “inactive” each time. Besides, the Potency entry in experiment [7], in [8], in experiment [9], in experiment [10], in experiment [11] and in [12] was “inactive” throughout. Besides, the Potency result in experiment [13], in [15], in [16], in experiment [17], in experiment [18] and in [19] was “inactive” each time. Further, the Potency in experiment [14] is 3.34 µM (active) and inactive.
In the case of `Nc1ccc([N+](=O)[O-])cc1N`, the Potency is 13.7 µM (active) in [1] and 34.4 µM (active) in [2]. Also, the Potency entry in experiment [3], in [4], in [5], in [6], in [7] and in experiment [8] was “inactive” in each case. Besides, the Potency result in [9], in [10], in experiment [11], in experiment [12], in experiment [13] and in [14] was “inactive” each time. Besides, the Potency result in experiment [15], in experiment [16], in [18] and in [19] was “inactive” throughout.
As to `CC[C@H](N)c1ccccc1`, the Potency entry in [1], in [2], in experiment [3], in [4], in experiment [5] and in experiment [6] was “inactive” in each case. For the same molecule, the Potency result in [7], in experiment [8], in experiment [9], in experiment [10], in experiment [11] and in experiment [12] was “inactive” in each case. Further, the Potency entry in experiment [13], in experiment [14], in experiment [15], in experiment [16], in experiment [20] and in [18] was “inactive” throughout. Besides, the Potency result in [19] was “inactive”.
